Screening data: PubChem BioAssay, National Center for Advancing Translational Sciences (NCATS)
TDP1 inh – inhibitors of human tyrosyl-DNA phosphodiesterase TDP1. AID 485290. Potency, µM (highest dose often 130 µM), inactives show at the highest dose activity change, negative = inhibition, actives largely listed as inhibitors. Q9NUW8. recombinant TDP1, AlphaScreen DNA substrate cleavage. 350,000 compounds, 0.28% hits; note: potency is the fitted concentration of half-maximal effect; nearly all actives have a fitted effect of over 40% in size
Target sequence (Q9NUW8 whole entry, looked up): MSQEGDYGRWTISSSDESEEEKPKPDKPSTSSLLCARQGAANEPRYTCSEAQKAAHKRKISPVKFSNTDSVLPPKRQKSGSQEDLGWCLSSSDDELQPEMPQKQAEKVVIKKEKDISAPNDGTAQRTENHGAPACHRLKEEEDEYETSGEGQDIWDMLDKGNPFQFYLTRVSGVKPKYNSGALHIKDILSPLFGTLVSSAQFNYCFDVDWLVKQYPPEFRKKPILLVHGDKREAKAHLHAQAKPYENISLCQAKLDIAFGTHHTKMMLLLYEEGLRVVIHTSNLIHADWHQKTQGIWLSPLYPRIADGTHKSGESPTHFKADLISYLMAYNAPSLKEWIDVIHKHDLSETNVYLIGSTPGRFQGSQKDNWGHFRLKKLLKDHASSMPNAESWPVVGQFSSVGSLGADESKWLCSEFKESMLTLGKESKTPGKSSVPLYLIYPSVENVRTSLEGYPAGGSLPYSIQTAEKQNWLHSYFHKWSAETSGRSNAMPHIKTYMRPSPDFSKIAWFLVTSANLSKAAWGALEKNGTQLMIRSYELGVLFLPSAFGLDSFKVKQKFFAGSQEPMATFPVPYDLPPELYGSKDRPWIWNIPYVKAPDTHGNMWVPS
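Recombinant E. coli-expressed Tdp1 (1 nM) preincubated with compound 15 min at RT, then 5'-biotin/3'-phosphotyrosine-FITC DNA substrate (15 nM) added for 5 min. AlphaScreen beads (10 ug/ml) added, 10 min RT; tyrosine-FITC cleavage read as signal loss.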
IL1B secr inh – blocks inflammasome-driven IL-1 beta release; 360,000 compounds, 4.7% hits; activity change, % at 57.5 µM; THP-1 LPS/ATP IL-1B secretion, AlphaLISA, 16 h; active compounds read low; in the data active = activity change below about -50%; inconclusive = mostly about -30% to -49%
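Secreted IL-1B measured by AlphaLISA bead assay after 16 h compound exposure of THP-1 cells; compounds (final up to 57.5 uM) added 1 h before LPS (250 ng/mL) and ATP (1.25 mM) stimulation; lower signal means less secretion.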
DT40 TDP1 CPT – DT40-hTDP1 cell growth loss with CPT | chicken DT40 Tdp1-/-;hTDP1 cells + 20 nM CPT, ATP luminescence, 48 h | AID 686979 | 420,000 compounds, 12% hits | Potency, µM (top dose mostly 46.2 µM), for the others: top-dose activity change, negative = growth inhibition, usual class: inhibitors; note: potency is the fitted concentration of half-maximal effect; nearly all actives have a fitted effect of over 55% in size
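Chicken DT40 Tdp1-/- cells complemented with human TDP1, 400 cells/well, exposed to compounds plus 20 nM camptothecin for at least 48 h at 37 C; viability read as ATP content by CellTiter-Glo luminescence.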
TDP1 cell noCPT – qHTS for Inhibitors of human tyrosyl-DNA phosphodiesterase 1 (TDP1): qHTS in cells in absence of CPT; DT40 Tdp1-/- hTDP1 cells, no CPT, ATP luminescence, 48 h; Potency, µM (titrated, usually from 46.2 µM), without a hit: at the highest dose activity change, negative = growth inhibition, hits mostly inhibitors; 420,000 compounds, 15% hits; note: potency is the fitted concentration of half-maximal effect; nearly all actives have a fitted effect of over 55% in size
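A cellular qHTS used chicken DT40 cells lacking endogenous Tdp1 but carrying stably transfected human TDP1. Compounds were applied without camptothecin, and cell growth kinetics were judged by ATP-dependent luminescence after ≥48 hr.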
Giardia killer – kills Giardia lamblia. Giardia lamblia trophozoite viability. AID 540267. 340,000 compounds, 0.15% hits. activity change, % at 7.66 µM, hits read low; in the data active = activity change below about -80%; inconclusive = between about -30% and that limit;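 note: parasites exposed to compound for two days anaerobically before the ATP read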
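ATP-content bioluminescence gauges trophozoite survival. Cells (100/well) receive compound and incubate anaerobically for 48 hrs at 37 deg C; detection reagent follows for 15-30 min at room temperature.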
ELG1 repair inh – inhibitors of ELG1-dependent DNA repair in HEK293T cells. HEK293T ELG1-luciferase reporter, luminescence, 16 h; DNA damage induced by 5-fluorouridine. Potency, µM (top dose mostly 46.1 µM), without a hit: at the highest dose activity change, negative = inhibition, most hits filed as inhibitors. 330,000 compounds, 2.3% hits; note: potency is the fitted concentration of half-maximal effect; nearly all actives have a fitted effect of over 55% in size
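DMSO vehicle served as the neutral condition. Each well held 2,000 cells given 5-fluorouridine plus compound; after 16 hr at 37 °C/5% CO2, ONE-Glo was added and luciferase measured 30 min later.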
* hit, by the source's call; ? = inconclusive; / = no result given; [ ] = dose if it differs, or a comment. Most compounds without a hit are left out; they make up all but 19% or so of the library. Unless noted, calls come from the whole dose curve; as a rule, active = well fitted curve in the direction sought with a large enough effect; inconclusive = small, poorly fitted or top-dose-only effect, or another doubt; inactive = no such curve, though single readings can be large; an effect the other way counts as inactive or inconclusive. % is set by controls: 0 for no effect and ±100 for the full control effect.

SMILES	TDP1 inh	IL1B secr inh	DT40 TDP1 CPT	TDP1 cell noCPT	Giardia killer	ELG1 repair inh
O=C(c1ccc(F)cc1)C(CN1CCOCC1)c1ccccc1 (centres undefined)	-2.1%	-64.1*	1.84µM*	1.3µM*	9.8	?
COc1ccccc1N(C)S(=O)(=O)c1ccc(Cl)c(C(=O)OCc2c(C)noc2C)c1	-2.6%	?	?	23.1µM*	-9.7	-29.2%
COc1ccc2oc(=O)c(-c3csc(Nc4ccc(O)cc4)n3)cc2c1	0.0%	-91.1*	3.26µM*	5.8µM*	2.3	9.2µM*
CCCCOc1ccc(C(O)C(CN2CCCCC2)c2ccccc2)cc1 (centres undefined)	0.0%	?	23.1µM*	23.1µM*	22.0	-2.5%
C=C(C)c1cccc(C(C)(C)NC(=O)Nn2cnnc2)c1	-1.0%	13.7	-9.1%	0.82µM*	-21.3	4.6%
COc1ccccc1CNC(=O)c1ccc(-c2nc(CN3CCc4ccccc43)c(C)o2)cc1	7.7%	/	/	/	/	/
Cc1cccc(C)c1-n1ncc(C(=O)NCCN2CCN(C)CC2)c1C1CCN(C(=O)OC(C)(C)C)CC1	2.1%	/	?	?	/	/
COc1ccc(C2C=C3CNS(=O)(=O)C3CC2OC(=O)c2ccc(C(F)(F)F)cc2)cc1 (centres undefined)	15.0%	/	/	/	-9.3	/
CCCCNC(=O)c1nc(C2CCN(S(=O)(=O)c3c(F)cccc3F)CC2)oc1-c1cccc(C(F)(F)F)c1	/	0.0	6.7%	-9.9%	/	/
C(=C\c1ccccc1)/CN1CCN(C(c2cccc3ccccc23)c2nnnn2C2CCCC2)CC1 (centres undefined)	/	?	20.6µM*	9.2µM*	/	/
CC(C)c1cc(Cn2c3ccccc3c(=O)n2C(C)Cn2cc(-c3ccc(C(C)(C)C)cc3)nn2)on1 (centres undefined)	/	-28.9	?	14.6µM*	/	/
COc1ccc(Cn2nnnc2C(c2cccs2)N2CCOCC2)cc1 (centres undefined)	2.2%	9.1	6.0%	-10.6%	-10.1	-14.1%
CC(=O)N1c2c(cc(Br)cc2S(=O)(=O)N2CCOCC2)CC1C (centres undefined)	2.1%	-4.5	-3.6%	-12.0%	2.3	-1.2%
CCCCCCCCn1c(=O)c(C(=O)OC)c(N)c2ccccc21	3.6%	-95.4*	1.3µM*	3.26µM*	2.3	?
Cc1nn(-c2ccccc2)c2nc(=O)n(-c3ccccc3)cc12	0.0%	-7.1	8.2µM*	7.31µM*	-0.1	0.7%
CCC(=O)N(CCC(c1ccco1)C(C)C)Cc1ccccc1 (centres undefined)	-2.6%	-6.9	?	?	-0.1	1.5%
Cc1ccc(/C=C2\SC(=S)N(CCC(=O)NNS(=O)(=O)c3ccc(C)cc3)C2=O)cc1	-2.8%	-1.6	0.5%	-24.8%	0.2	-2.0%
O=C(O)Cn1nc(-c2ccccc2)cc1-c1ccccc1	/	17.2	5.6%	8.2%	9.8	?
Cc1ccc2[nH]c(=O)c(CN(CCCN3CCOCC3)C(=O)Nc3ccc(Cl)cc3)cc2c1	-7.6%	-1.9	14.6µM*	16.4µM*	-17.7	-7.6%
C#CCOCCOCCOCCNc1nc(N2CCN(C(=O)[C@H]([C@@H](C)CC)n3cc([C@@H](N)CO)nn3)CC2)nc(N2CCN(C(=O)[C@H](Cc3cc4ccccc4[nH]3)n3cc([C@@H](N)Cc4ccc(O)cc4)nn3)CC2)n1	7.1%	/	/	/	/	4.6%
CN=c1scc(C)n1/N=C/c1ccc(O)cc1O	8.2%	-3.5	?	?	?	?
O=C(NCCN1CCNC1=O)C1CCC(=O)N(Cc2cccc(C(F)(F)F)c2)C1 (centres undefined)	0.2%	-7.8	-4.3%	0.6%	23.2	26.0%
Cn1c(SCC(=O)NCc2ccc3c(c2)OCO3)nnc1-c1c[nH]c2ccccc12	5.5%	17.8	0.7%	-13.6%	-16.1	-26.8%
Cc1ccc2nc(NC(=O)C(NS(=O)(=O)c3cccc4nsnc34)C(C)C)sc2c1 (centres undefined)	9.2%	50.8	29.1µM*	?	6.6	-10.8%
CCOc1ccc(N(CC(=O)NCCSCc2ccccc2)S(C)(=O)=O)cc1	/	12.4	1.84µM*	5.8µM*	-20.2	9.1%
CCOC(=O)n1c(SCC(N)=O)nc2ccccc21	6.2%	-8.9	1.2%	4.5%	-16.8	18.7%
N#CC(=C1C=C(Br)C(=NO)C=C1Cl)c1ccc(Cl)cc1	/	?	4.61µM*	2.59µM*	/	/
CCOC(=O)C1=C(O)C(=O)N(c2ccc(S(N)(=O)=O)cc2)C1c1ccc(Br)cc1 (centres undefined)	/	38.5	7.8%	17.0%	3.8	?
